Bioassay records as filed in PubChem.
Sampled rows, rich in hits. Any-hit rate of the full collection: about 7.3%.
FLuc counter: firefly luciferase modulation, counter-screen for miR-21 project; P08659; 360,000 tested, 6.9% active; purified FLuc, Km substrates, luminescence inhibition; Potency, µM (doses to about 57.5 µM), inactives show at the highest dose activity change, negative = inhibition, usual class: inhibitors;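 also: plate controls were vehicle for no effect and reference inhibitor for full effect; nearly all actives have a fitted effect of over 55% in size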
Target sequence (P08659 whole entry, looked up): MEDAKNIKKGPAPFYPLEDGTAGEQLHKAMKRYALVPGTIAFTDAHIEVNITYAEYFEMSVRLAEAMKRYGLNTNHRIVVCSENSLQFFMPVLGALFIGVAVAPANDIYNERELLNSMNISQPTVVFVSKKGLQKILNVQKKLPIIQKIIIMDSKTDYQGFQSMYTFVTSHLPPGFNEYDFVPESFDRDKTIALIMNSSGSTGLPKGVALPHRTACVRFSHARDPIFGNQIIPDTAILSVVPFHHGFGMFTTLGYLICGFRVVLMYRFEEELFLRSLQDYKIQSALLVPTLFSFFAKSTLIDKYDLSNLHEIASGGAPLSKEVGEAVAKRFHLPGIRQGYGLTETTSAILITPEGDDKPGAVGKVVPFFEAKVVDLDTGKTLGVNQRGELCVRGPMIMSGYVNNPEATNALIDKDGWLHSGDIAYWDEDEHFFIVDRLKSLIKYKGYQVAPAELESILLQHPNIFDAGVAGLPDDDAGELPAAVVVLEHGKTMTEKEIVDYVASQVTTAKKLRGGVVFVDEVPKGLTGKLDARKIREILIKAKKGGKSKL
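Purified P. pyralis luciferase (10nM final) with 10uM D-luciferin and 10uM ATP (Km levels) in 50mM Tris acetate pH 7.5, 10mM Mg acetate, 0.01% Tween-20, 0.05% BSA; qHTS 6-point titration, ~60 µM downward; luminescence read.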
Rab9 prom act: activates the Rab9 promoter; Huh7 Rab9 promoter-luciferase reporter, luminescence, 24 h; Potency, µM (titrated, usually from 9.22 µM), without a hit: top-dose activation, negative = inhibition, most hits filed as activators; 320,000 tested, 2.8% active; also: % of control where 0% means no effect; nearly all actives have a fitted effect of over 60% in size
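Luminescence read-out: Huh7 cells stably expressing Rab9-luciferase, treated 24 h with compound at 37 °C, then lysed with luciferase reagent for 10 min at ambient before reading.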
KinaseGlo FLuc: Kinase-Glo luciferase inhibition (counter-screen). Q27757. Kinase-Glo luciferase, ATP luminescence, 8 min. Potency, µM (top dose mostly 38.3 µM), inactives show at the top dose activity change, negative = inhibition, actives largely listed as inhibitors. 200,000 tested, 0.28% active; also: % is scaled to controls: 0 for no effect and ±100 for the full control effect; nearly all actives have a fitted effect of over 60% in size
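Kinase-Glo luciferase light output from ATP and luciferin was measured with 10 uM ATP, within the enzyme's linear range. Buffer: 50 mM imidazole pH 7.2, 50 mM KCl, 7 mM MgCl2, 0.01% Tween 20, 0.05% BSA; luminescence read after 8 min at ambient temperature.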
NPC1 promoter act: activators of NPC1 promoter | Huh7 NPC1 promoter luciferase reporter, 24 h | Potency, µM (top dose mostly 9.22 µM), for inactives: top-dose activation, actives largely listed as activators | 320,000 tested, 2.4% active; also: % of control where 0% means no effect; nearly all actives have a fitted effect of over 60% in size
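Readout is luciferase luminescence, reflecting NPC1 promoter activation in stably transfected Huh7 cells after 24 h compound exposure at 37 °C in reduced-serum medium with 10% FBS.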
SMN2 splice up: SMN2 splice variant enhancement; 210,000 tested, 2.8% active; HEK293 SMN2-luciferase splicing reporter, luminescence, 30-36 h; AID 1458; Potency, µM (top dose mostly 46.1 µM), for the others: at the highest dose activity change, positive = activation, hits mostly activators; also: % of control where 0% means no effect; nearly all actives have a fitted effect of over 55% in size
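qHTS luciferase splicing reporter: luminescence rises when SMN2 exon 7 is included in transfected HEK293 cells. Compound exposure lasted 30-36 h at 37C, with 4.5 mM final sodium butyrate as control, followed by a ONE-Glo read.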
ELG1 genotox: inducers of genotoxicity in HEK293T ELG1-luciferase cells. Potency, µM (doses to about 46 µM), inactives show at the highest dose activity change, positive = activation, most hits filed as activators. HEK293T ELG1-luciferase reporter, luminescence, 16 h. AID 504466. 330,000 tested, 1.3% active; also: % of control where 0% means no effect; nearly all actives have a fitted effect of over 60% in size
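HEK293T cells expressing luciferase-tagged ELG1 were exposed to compound or DMSO vehicle for 16 hr at 37 °C and 5% CO2. Luciferase activity was then measured with ONE-Glo after 30 min at room temperature.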
Active calls of the source: *; ? = inconclusive; . = not tested or not shown; [ ] = remark or other dose. Calls follow the shape of the dose curve; as a rule, active = well fitted curve in the direction sought with a large enough effect; inconclusive = small, poorly fitted or top-dose-only effect, or another doubt; inactive = no such curve, though single readings can be large; an effect the other way counts as inactive or inconclusive. Potency is read from the fitted curve at half-maximal effect.

SMILES	FLuc counter	Rab9 prom act	KinaseGlo FLuc	NPC1 promoter act	SMN2 splice up	ELG1 genotox
O=C(NC1CCCC1)c1n[nH]c2ccccc12	24µM*	2.8µM*	-12%	3.2µM*	.	?
CCOc1ccc(NC(=O)Cn2cc(C(=O)c3ccc(CC)cc3)c(=O)c3ccc(C)nc32)cc1	0%	.	.	.	.	.
O=C(c1cccc(N2C(=O)C3C4C=CC(C4)C3C2=O)c1)N1CCN(c2ccc(F)cc2)CC1 (stereo not drawn)	0%	-8%	.	2%	.	-6%
Cc1ccc2scc(N3CCc4ccccc4C3)c(=O)c2c1	4.8µM*	.	.	.	.	.
Cc1ccc(Nc2nc(-c3sc(C)nc3C)cs2)cc1	12µM*	0%	.	-18%	.	18%
Cc1ccc(CCNC(=O)CN(c2ccc(C(C)C)cc2)S(=O)(=O)c2c(C)nn(C)c2C)cc1	0%	.	.	.	-12%	.
CSc1ccc(CCNC(=O)CN2C(=O)COc3ccc(S(=O)(=O)N4CCCCCC4)cc32)cc1	-15%	.	.	.	0%	.
CCc1cccc(-n2c(=O)c3cccnc3n2CC(=O)NCc2ccc(C)cc2)c1	-10%	.	.	.	.	.
CC(=NNC(=O)c1cccs1)c1ccc2c(c1)OCCO2	.	.	.	.	.	16µM*
CN(C)CCNC(=O)c1cc2c(s1)-c1ccccc1OC2	19µM*	18%	-1%	17%	-11%	23µM*
Cc1cccn2c(=O)c3cc(C(=O)NCc4ccccc4)c(=N)n(CCOCCO)c3nc12	-8%	.	.	.	-8%	.
COc1ccc(OC)c(/C=N/N(C)c2ccccc2)c1	11µM*	3.5µM*	0%	?	?	5.8µM*
COc1ccccc1NC(=O)CSc1nc2c(oc3ccccc32)c(=O)n1-c1ccc(C)cc1	-9%	.	.	.	-8%	.
CC(C)(C)c1ccc(NC(=O)c2ccc(=O)[nH]n2)cc1	3µM*	0.79µM*	.	0.71µM*	.	?
CCOC(=O)c1c(NC(=O)c2ccoc2C)sc(C)c1C	-13%	-2%	-4%	-1%	-7%	-2%
O=C(C1CCC(Cn2c(=O)c3sccc3n(Cc3ccc(F)cc3)c2=O)CC1)N1CCOCC1 (stereo not drawn)	4%	.	.	.	.	.
CCOc1ccc(C(CC(=O)O)NC(=O)COc2ccccc2OC)cc1OC (stereo not drawn)	-7%	-6%	-1%	-2%	22µM*	2%
COc1ccc(NC(=O)c2cccc3c(=O)c4c([nH]c23)CCCC4)cc1	-1%	.	.	.	.	.
Cc1ccc(O)c(NC(=S)NC(=O)CC(C)C)c1	17µM*	?	-5%	?	13µM*	?
O=c1c(CCc2ccccc2)nc2cnc(N3CCNCC3)nc2n1CCc1ccccc1	.	.	-4%	.	-45%	.
Cn1c(/C(C#N)=C(\O)c2cccc(F)c2)nc2ccccc21	-5%	12%	.	30%	.	?
Oc1ccc(/C=C/c2nc(-c3ccccc3O)n(-c3ccccc3)n2)cc1	17µM*	5%	-6%	-4%	-16%	0%
CC(C)c1ccc2oc(-c3ccc(Cl)c(NC(=O)c4cccs4)c3)nc2c1	2.1µM*	.	.	.	4%	.
COc1ccccc1NC(=O)CSc1nnc(NC(=O)c2ccco2)s1	15µM*	8%	.	-1%	.	14%
Cc1cccc(Nc2nc(-c3c(C)nc4ccccn34)cs2)c1	?	-20%	-5%	-24%	-38%	-15%
COc1ccc2nc(NC(=O)c3ccc4ncsc4c3)sc2c1	1.1µM*	1.8µM*	4%	2.8µM*	?	5.8µM*
O=C(O)CCC(=O)Nc1cccc(-c2nc3ccccc3o2)c1	11µM*	0%	.	1%	.	0%
CCCCC1(C)OC(=O)C(=Cc2ccc(-c3ccc(Cl)c(C(=O)O)c3)o2)C(=O)O1 (stereo not drawn)	?	-2%	.	3%	.	0%
